Assay results: PubChem BioAssay (NCATS)
Results filed as inconclusive are left out. The source made the active and inactive calls. Unless noted, the call rests on the fitted dose curve; in most records, active means well fitted curve in the direction sought with a large enough effect; inconclusive means small, poorly fitted or top-dose-only effect, or another doubt; inactive means no such curve, though single readings can be large; an effect the other way counts as inactive or inconclusive.

Columns and labels:
[1] = target: Luciferin 4-monooxygenase (Photinus pyralis) (UniProt P08659); assay: Biochemical firefly luciferase enzyme assay for NPC (AID 624030);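 further: purified P. pyralis luciferase at 10 nM with luciferin and ATP substrate; 0% = DMSO and -100% = full luciferase inhibition by PTC124 control; nearly all actives have a fitted effect of over 70% in size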
Method in brief: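 Purified P. pyralis luciferase at 10 nM in 50 mM Tris Acetate (final), luminescence read within 5 minutes of enzyme addition to compounds. Activity normalised to PTC124 versus DMSO; concentration-response curves classed by r2, magnitude and activity.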

[2] = S16 Schwann cell viability assay (CellTiter-Glo assay) (AID 624031);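 further: native untransfected S16 rat Schwann cells; cellular ATP luminescence as a viability measure; plate controls were DMSO-treated cells for no effect and cell-free wells for full effect; nearly all actives have a fitted effect of over 70% in size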
Method in brief: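 Cells were seeded at 500-750 per well in phenol red-free DMEM with 10% FBS and left overnight. Compounds or DMSO were pinned in, incubation ran 24 h at 37 °C/5% CO2, then CellTiter-Glo reagent was added and luminescence measured.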

[3] = S16 Schwann cell PMP22 intronic element firefly luciferase assay (AID 624032);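 further: plate controls were DMSO for no effect and PTC124 positive control mean for full effect; nearly all actives have a fitted effect of over 30% in size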
Method in brief: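 Rat S16 Schwann cells stably carrying firefly luciferase driven by a PMP22 intronic element, in 10% FBS, treated 24 h at 37 C. ONE-Glo luminescence normalized to PTC124 control and DMSO (0%); curves classed by r2, magnitude and activity.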

[4] = S16 Schwann cell PMP22 intronic element beta-lactamase assay (AID 624044; calls by dose curve;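 further: 0% = DMSO and -100% = potassium clavulanate positive control; nearly all actives have a fitted effect of over 15% in size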)
Method in brief: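 Beta-lactamase reporter under a PMP22 intronic regulatory element in stable S16 rat Schwann cells; 24 h compound exposure. 460 nm blue signal normalized between DMSO (0%) and potassium clavulanate, with 535 nm FRET tracking viability; curves classed by r2 and response.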

C2A = assay: qHTS profiling for inhibitors of Plasmodium falciparum proliferation (AID 504749);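 further: 0% = DMSO vehicle and full inhibition = artemisinin control; nearly all actives have a fitted effect of over 60% in size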; details: P. falciparum in erythrocytes, SYBR Green DNA, 72 h; series mostly up to 28.7 µM
Method in brief: (§1)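 Each compound contacts P. falciparum-infected red blood cells for 72 h at 37 C; lysis buffer (Tris, EDTA, saponin, Triton X, SYBR Green I) is added and fluorescence measured next morning; values normalized to controls.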

CP217 = assay: as above; details: P. falciparum in erythrocytes, SYBR Green DNA, 72 h; series mostly up to 28.7 µM
Method in brief: as §1

CP250 = assay: as above; details: P. falciparum in erythrocytes, SYBR Green DNA, 72 h; series mostly up to 28.7 µM
Method in brief: as §1

CP252 = assay: as above; details: P. falciparum in erythrocytes, SYBR Green DNA, 72 h; series mostly up to 28.7 µM
Method in brief: as §1

CP256 = assay: as above; details: P. falciparum in erythrocytes, SYBR Green DNA, 72 h; series mostly up to 28.7 µM
Method in brief: as §1

CP260 = assay: as above; details: P. falciparum in erythrocytes, SYBR Green DNA, 72 h; series mostly up to 28.7 µM
Method in brief: as §1

Dd2 = assay: as above; details: P. falciparum in erythrocytes, SYBR Green DNA, 72 h; series mostly up to 28.7 µM
Method in brief: as §1

ECU = assay: as above; details: P. falciparum in erythrocytes, SYBR Green DNA, 72 h; series mostly up to 28.7 µM
Method in brief: as §1

ICS = assay: as above; details: P. falciparum in erythrocytes, SYBR Green DNA, 72 h; series mostly up to 28.7 µM
Method in brief: as §1

JCK = assay: as above; details: P. falciparum in erythrocytes, SYBR Green DNA, 72 h; series mostly up to 28.7 µM
Method in brief: as §1

N140 = assay: as above; details: P. falciparum in erythrocytes, SYBR Green DNA, 72 h; series mostly up to 28.7 µM
Method in brief: as §1

P93_24 = assay: as above; details: P. falciparum in erythrocytes, SYBR Green DNA, 72 h; series mostly up to 28.7 µM
Method in brief: as §1

SC27B = assay: as above; details: P. falciparum in erythrocytes, SYBR Green DNA, 72 h; series mostly up to 28.7 µM
Method in brief: as §1

[5] = Cellular Toxicity (caspase-3) Renal Proximal Tubule (AID 667);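 further: cells exposed to compound for 16 hours at 37 °C before detection; 0% = DMSO basal and 100% = 10 µM staurosporine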
Method in brief: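 Freshly isolated primary rat kidney proximal tubule cells, 1000/well, treated 16 hr at 37 °C, then Caspase-Glo 3/7 luminescence after 1 hr. Normalized to DMSO and 10 uM staurosporine; AC50 from Hill fit.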

[6] = target: Androgen receptor (Homo sapiens) (UniProt P10275); assay: qHTS assay for small molecule agonists of androgen receptor signaling (AID 588515; active means well fitted curve in the direction sought with a large enough effect in the signal ratio, with a control signal flat; the % refers to the signal ratio; further: on the % scale 0 is the no-effect control and ±100 the full control effect); details: AR-UAS-bla HEK293, beta-lactamase ratio, agonist 16 h; active compounds read high
Method in brief: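 Stimulation of an AR-responsive β-lactamase reporter in GripTite HEK293 cells was measured after 16 h compound exposure at 37 °C, via CCF4 fluorescence after 2 h RT. EC50 from Hill fits, normalized to R1881 at 30 nM.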

[7] = target: Androgen receptor (Homo sapiens) (UniProt P10275); assay: qHTS assay for small molecule antagonists of androgen receptor signaling (AID 588516; active means well fitted curve in the direction sought with a large enough effect in the signal ratio, with a control signal flat, not every such curve was filed as active; the % refers to the signal ratio; further: on the % scale 0 is the no-effect control and ±100 the full control effect)
Method in brief: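 AR-UAS-bla GripTite HEK 293 cells (2000/well) treated with compound titrations plus 10 nM R1881 for 16 h at 37C. Beta-lactamase read by CCF4 FRET (460/530 nm); IC50 from Hill fits, normalized to R1881 and DMSO control wells.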

Chain of Androgen receptor (Homo sapiens) (P10275 whole entry, looked up): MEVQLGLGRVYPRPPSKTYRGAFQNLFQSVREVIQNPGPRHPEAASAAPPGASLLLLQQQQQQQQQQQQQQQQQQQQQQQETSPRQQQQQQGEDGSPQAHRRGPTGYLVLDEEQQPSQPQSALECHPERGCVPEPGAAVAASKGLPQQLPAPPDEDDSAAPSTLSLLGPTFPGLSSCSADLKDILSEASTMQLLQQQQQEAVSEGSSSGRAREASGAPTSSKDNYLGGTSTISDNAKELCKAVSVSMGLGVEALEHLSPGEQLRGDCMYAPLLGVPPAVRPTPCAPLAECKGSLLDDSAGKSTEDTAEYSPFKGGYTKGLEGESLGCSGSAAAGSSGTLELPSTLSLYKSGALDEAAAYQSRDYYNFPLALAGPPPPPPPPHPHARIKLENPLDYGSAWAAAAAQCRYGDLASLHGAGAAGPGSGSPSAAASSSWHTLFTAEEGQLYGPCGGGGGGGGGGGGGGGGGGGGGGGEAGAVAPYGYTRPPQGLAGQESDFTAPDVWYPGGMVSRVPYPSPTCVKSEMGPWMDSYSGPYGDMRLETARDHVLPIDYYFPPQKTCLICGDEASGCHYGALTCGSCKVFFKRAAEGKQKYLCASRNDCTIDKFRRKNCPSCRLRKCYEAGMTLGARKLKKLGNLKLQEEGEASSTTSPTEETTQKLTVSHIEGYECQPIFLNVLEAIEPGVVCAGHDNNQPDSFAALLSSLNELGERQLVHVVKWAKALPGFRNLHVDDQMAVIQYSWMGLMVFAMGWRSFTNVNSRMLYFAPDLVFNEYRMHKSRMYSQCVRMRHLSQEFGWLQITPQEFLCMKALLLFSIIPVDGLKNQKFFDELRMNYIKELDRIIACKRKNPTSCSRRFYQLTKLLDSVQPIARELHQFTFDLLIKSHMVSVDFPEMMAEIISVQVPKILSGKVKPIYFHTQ
Chain of Luciferin 4-monooxygenase (Photinus pyralis) (P08659 whole entry, looked up): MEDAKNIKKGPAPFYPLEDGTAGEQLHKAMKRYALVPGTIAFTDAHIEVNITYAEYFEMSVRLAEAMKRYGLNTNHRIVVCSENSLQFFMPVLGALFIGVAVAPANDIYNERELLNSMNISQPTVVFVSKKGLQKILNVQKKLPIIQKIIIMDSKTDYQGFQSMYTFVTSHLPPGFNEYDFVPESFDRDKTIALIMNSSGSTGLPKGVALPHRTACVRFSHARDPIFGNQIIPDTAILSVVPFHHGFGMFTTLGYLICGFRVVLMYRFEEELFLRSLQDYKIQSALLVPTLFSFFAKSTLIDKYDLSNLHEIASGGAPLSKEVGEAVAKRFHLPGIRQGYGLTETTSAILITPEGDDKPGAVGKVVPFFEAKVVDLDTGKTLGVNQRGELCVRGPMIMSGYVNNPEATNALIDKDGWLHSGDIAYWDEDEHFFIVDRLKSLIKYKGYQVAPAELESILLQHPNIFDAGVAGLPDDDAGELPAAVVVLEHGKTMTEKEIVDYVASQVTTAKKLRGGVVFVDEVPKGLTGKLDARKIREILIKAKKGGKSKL

CC(=O)OC1CC2CCC1(C)C2(C)C (stereo not given)
inactive: Potency [1] | Potency [2] | Potency [3] | Potency [4] | Potency (C2A) | Potency (CP217) | Potency (CP250) | Potency (CP252) | Potency (CP256) | Potency (CP260) | Potency (Dd2) | Potency (ECU) | Potency (ICS) | Potency (JCK) | Potency (N140) | Potency (P93_24) | Potency (SC27B)

O=C(O)c1ccccc1
inactive: outcome [5]

CC1=C2[C@H](/C=C(\C)C(=O)O)CC[C@@H](C)[C@H]2CC1
inactive: activation [6] -0.457% | outcome [7]
